Results filed as inconclusive are left out. A call without a number means that no potency is given here. A number with no mark means an inactive call. Active and inactive are the calls of the source. Calls follow the shape of the full dose curve.
Each molecule was assayed against Cytochrome P450 1A2 (Homo sapiens) (UniProt P05177) (assay: p450-cyp1a2 (AID 410)). Details: recombinant CYP1A2, luciferin-ME demethylation, luminescence; series mostly up to 57 µM.
Chain of Cytochrome P450 1A2 (Homo sapiens) (P05177 whole entry, looked up): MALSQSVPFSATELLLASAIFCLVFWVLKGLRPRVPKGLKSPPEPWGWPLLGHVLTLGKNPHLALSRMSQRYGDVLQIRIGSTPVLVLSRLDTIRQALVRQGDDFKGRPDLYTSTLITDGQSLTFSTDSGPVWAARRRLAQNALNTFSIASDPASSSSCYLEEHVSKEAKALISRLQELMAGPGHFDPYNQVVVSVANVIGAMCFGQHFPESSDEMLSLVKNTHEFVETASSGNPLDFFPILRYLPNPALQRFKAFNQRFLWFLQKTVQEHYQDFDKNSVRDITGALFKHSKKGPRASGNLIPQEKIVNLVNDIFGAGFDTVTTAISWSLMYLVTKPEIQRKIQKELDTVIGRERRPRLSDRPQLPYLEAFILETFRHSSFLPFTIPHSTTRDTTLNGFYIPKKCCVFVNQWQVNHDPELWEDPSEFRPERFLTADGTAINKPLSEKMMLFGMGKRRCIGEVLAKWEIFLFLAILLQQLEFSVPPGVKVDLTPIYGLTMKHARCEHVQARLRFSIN
Description: The P450 gene superfamily is involved in metabolism and the clearance of xenobiotics. This assay used human CYP1A2 to measure the demethylation of luciferin 6' methyl ether (Luciferin-ME; Promega-Glo) to luciferin. The luciferin is then measured by luminescence after the addition of a luciferase detection regeant. Luciferin-ME concentration in the assay was equal to its Km for CYP1A2.
NCGC Assay Protocol Summary:
Two uL of enzyme and substrate mix (final concentrations: 20nM CYP1A2, 100uM Luciferin-ME, 100mM KPO4) were dispensed into a white, solid bottom 1536-well microtiter plate. 23nL of compound was transferred by a pin tool. The plate was incubated at room temperature for 10 min. Two uL of an NADPH regeneration solution (Promega supplied reagent) was dispensed and the reaction was allowed to continue for 60 min at room temperature. Then the reaction was stopped by reconstituted detection reagent. After another 20 min of incubation the plate was read on the ViewLux (Perkin Elmer) at 60 sec exposure and 2x2 binning. This protocol was carried out with Promega-Glo reagents and further information can be found at http://www.promega.com/tbs/tb325/tb325.pdf. Data were normalized to the to AC100 inhibition (57 uM furafylline).
For CCN(CC)C(=O)N[C@H]1C[C@H]2c3cccc4[nH]cc(c34)C[C@@H]2N(C)C1, the Potency was “inactive”.
With O=P(c1ccccc1)(c1ccccc1)N1CC2(CC2)CC(O)(c2ccccc2)C1 (stereo not given) the Potency was “inactive”.
C/C=C(\C)C(=O)O[C@@H]1C(C)=C2[C@H]([C@@H]1OC(=O)CCCCCCC)[C@@](C)(OC(C)=O)C[C@@H](OC(=O)CCC)[C@@]1(O)[C@H]2OC(=O)[C@]1(C)O was tested, and the Potency was 39.8 µM (active).
N[C@]1(C(=O)O)CC[C@@H](C(=O)O)C1 was tested, and the Potency was “inactive”.
In the case of C[C@H](N)c1cccc(Cl)c1Cl, the Potency is reported as 1.26 µM (active).
For O=C(CCCN1CCC2(CC1)C(=O)N(CCc1ccc(N=C=S)cc1)CN2c1ccccc1)c1ccc(F)cc1, the Potency was “inactive”.
With C/C=C1\C[C@H](C)[C@](O)(CO)C(=O)OCC2=CCN3CC[C@@H](OC1=O)[C@@H]23 the Potency was “inactive”.
With CCCC[C@@H]1C[C@H]1C(NP(=O)(c1ccccc1)c1ccccc1)c1ccc(Cl)cc1 (stereo not given in full) the Potency was “inactive”.
In the case of C[C@@H]1CCC/C=C\[C@H]2C[C@H](O)C[C@@H]2[C@H](O)/C=C\C(=O)O1, the Potency is reported as “inactive”.
In the case of COC[C@@H]1OC(=O)c2coc3c2[C@]1(C)C1=C(C3=O)[C@H]2CCC(=O)[C@]2(C)C[C@@H]1OC(C)=O, the Potency is reported as “inactive”.
CC(C)[C@@]1(NC(=O)[C@@H]2C[C@H]3c4cccc5[nH]cc(c45)C[C@@H]3N(C)C2)O[C@@]2(O)[C@H]3CCCN3C(=O)[C@@H](Cc3ccccc3)N2C1=O was tested, and the Potency was “inactive”.
C=C1C/C(=C\C)C(=O)O[C@@H]2CCN3CC=C(COC(=O)[C@]1(C)O)[C@H]23 was tested, and the Potency was “inactive”.
For CC[C@@H]1CN2CC[C@@H]1C[C@H]2[C@@H](O)c1ccnc2ccc(OC)cc12, the Potency was “inactive”.
With COc1cc2c(cc1O)-c1c(O)c(OC)cc3c1[C@H](C2)N(C)CC3 the Potency was 3.16 µM (active).
N[C@@H]1CCc2cc(O)c(O)cc2C1 was tested, and the Potency was “inactive”.
With CN[C@@H](C)[C@@H](O)c1ccccc1 the Potency was 3.16 µM (active).
In the case of C=C(C)[C@@H]1CN[C@H](C(=O)O)[C@H]1CC(=O)O, the Potency is reported as “inactive”.
For C[C@H]1CCCC=CC2C[C@H](O)C[C@@H]2[C@H](O)/C=C\C(=O)O1 (stereo not given in full), the Potency was 15.8 µM (active).
For CC(C)[C@H]1C(=O)N2CCC[C@@H]2[C@]2(O)O[C@@](NC(=O)[C@H]3C=C4c5cccc6[nH]cc(c56)C[C@H]4N(C)C3)(C(C)C)C(=O)N12, the Potency was 31.6 µM (active).
In the case of CC1(C)[C@@H]2CC[C@]1(C)CN(CCC[N+](C)(C)C)C2, the activity change, negative = inhibition is reported as -6.8% [at 2.29 µM].
In the case of CC1=C2[C@@H]3OC(=O)[C@H](C)[C@H]3CC[C@@]2(C)C=CC1=O, the Potency is reported as 31.6 µM (active).
In the case of CCN1C[C@@]2(C)CC[C@H](O)[C@@]34[C@@H]5C[C@H]6[C@H](O)[C@@H]5[C@](O)(C[C@@H]6OC)[C@H](C[C@@H]23)[C@H]14, the Potency is reported as “inactive”.
In the case of C=CCCN1C[C@@H]2C[C@H](C1)c1cccc(=O)n1C2, the Potency is reported as “inactive”.
With O=c1cccc2n1C[C@@H]1C[C@H]2CN2CCCC[C@H]12 the Potency was 1.26 µM (active).
For CC[C@H](CO)NC(=O)[C@@H]1C=C2c3cccc4c3c(cn4C)C[C@@H]2N(C)C1, the Potency was “inactive”.
COc1ccc2[nH]c3c(c2c1)CCN=C3C was tested, and the Potency was 1.58 µM (active).
For CCCCCCCCCCCCCC(=O)O[C@H]1[C@@H](C)[C@@]2(O)[C@@H](C=C(CO)C[C@]3(O)C(=O)C(C)=C[C@@H]23)C2C(C)(C)[C@]21OC(C)=O (stereo not given in full), the Potency was “inactive”.
With C[C@@H]1O[C@@H](O[C@H]2C[C@@H](O)[C@]3(CO)[C@@H]4[C@@H](O)C[C@]5(C)[C@H]([C@@H]6COC(=O)C6)CC[C@@]5(O)[C@H]4CC[C@@]3(O)C2)[C@H](O)[C@H](O)[C@@H]1O the Potency was “inactive”.
For C[C@H]1C(=O)O[C@H]2CCN3CC=C(COC(=O)[C@](C)(O)[C@@]1(C)O)[C@H]23, the Potency was “inactive”.
In the case of NCC[Se][Se]CCN, the Potency is reported as 3.16 µM (active).
For COc1ccc2c(c1O)-c1c(OC)c(OC)cc3c1[C@@H](C2)N(C)CC3, the Potency was 15.8 µM (active).
COc1ccc(C[C@@H]2NC[C@H](O)[C@H]2OC(C)=O)cc1 was tested, and the Potency was “inactive”.
With CCC/C=C(\CCC)C(NP(=O)(c1ccccc1)c1ccccc1)c1ccccc1 (stereo not given) the Potency was 15.8 µM (active).
In the case of CC(C)(C)[C@@]1(O)C[C@@H]2OC(=O)C[C@@]23C(=O)O[C@H]2OC(=O)[C@@H](O)[C@]231, the Potency is reported as “inactive”.
In the case of C[N+]1(C)[C@@H]2CC(OC(=O)[C@@H](CO)c3ccccc3)C[C@@H]1[C@H]1O[C@H]12 (stereo not given in full), the activity change, negative = inhibition is reported as -22.8% [at 11.4 µM].
With COC(=O)C1(C)C=C2C(=C(C)C(=O)C2C)CN1 (stereo not given) the Potency was 31.6 µM (active).
In the case of CCN(CC)c1ncnc2c1ncn2[C@@H]1O[C@@H](COP(=O)(O)OP(=O)(O)C(Br)(Br)P(=O)(O)O)[C@H](O)[C@H]1O, the Potency is reported as 39.8 µM (active).
With C=C[C@@H]1CN2CC[C@@H]1C[C@H]2[C@H](O)c1ccnc2ccccc12 the Potency was “inactive”.
In the case of C[C@]1(C(=O)O)[C@@H]2CC[C@@H](O2)[C@@]1(C)C(=O)O, the Potency is reported as “inactive”.
In the case of CCCN1CCC[C@H](c2cccc(C#N)c2)C1, the Potency is reported as “inactive”.

From PubChem BioAssay (NCATS)
Potency is read from the fitted curve at half-maximal effect.
